The results in this text go back to PubChem BioAssay (NCI).

Some test systems named below: SK-MEL-2 melanoma; EKVX NSCLC; SN12C renal; UO-31 renal; TK-10 renal; ACHN renal; CAKI-1 renal; A498 renal; CCRF-CEM leukemia; MOLT-4 leukemia.
Holding throughout (experiment): NCI-60 one-dose screen, 48 h (100 = growth as untreated, 0 = no growth, -100 = all killed)
Conditions in all cases: 10 µM unless noted

About 83,000 compounds went through this panel and 20% of them were active in at least one assay; those are over-represented in the sample as a whole.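 Negative percent growth values reflect cell death: -40 means 40% of the cells present at the start died, and -100 means all died.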 Values without a mark were called inactive. The source made the active and inactive calls. How the source made its calls: active means growth percent below 10; inactive means the rest.

Consider `COc1ccc(-c2nnc3ccc(N/N=C/c4ccc(C)cc4)nn23)cc1`, for which the growth with SK-MEL-2 melanoma was 108%; with EKVX NSCLC it was 68.2%; with SN12C renal, 76.9%; with UO-31 renal it was 33.5%; with TK-10 renal, 82.7%; in the experiment on ACHN renal, 59%. For the same compound, the growth in the experiment on CAKI-1 renal was 54.6%; in the experiment with A498 renal, 109%; in the experiment with CCRF-CEM leukemia, 91.8%.

With `Cc1ccccc1[C@H]1C(C(=O)c2ccc(Cl)cc2)C2(N[C@@H]1c1ccccc1)C(=O)Nc1ccccc12` (some centres undefined), the growth was -76.3% (active) with SK-MEL-2 melanoma; -15.6% (active) with EKVX NSCLC; -94.9% (active) in the experiment on SN12C renal; 0.424% (active) in the experiment on UO-31 renal; -8.15% (active) in the experiment with TK-10 renal; -13.9% (active) in the experiment on ACHN renal. Besides, the growth in the experiment with CAKI-1 renal was 3.96% (active); in the experiment on A498 renal it was -8.76% (active); in the experiment with CCRF-CEM leukemia, -13.8% (active); in the experiment with MOLT-4 leukemia it was -18% (active).

For `Cc1cccc(Nc2nc3ccccc3nc2/C=C/c2ccc(F)cc2)c1`, the growth with SK-MEL-2 melanoma is 98.3%; in the experiment with EKVX NSCLC it was 83.7%; in the experiment on SN12C renal, 90.9%; in the experiment on UO-31 renal, 67.9%; in the experiment on TK-10 renal, 151%; with ACHN renal, 89.9%. Further, the growth was 79.9% with CAKI-1 renal, 112% in the experiment on A498 renal, 97.1% in the experiment on CCRF-CEM leukemia and 80.9% in the experiment on MOLT-4 leukemia.

On to `COc1ccc(-c2cc(C(=O)NCc3ccccc3)nn2-c2ccc(S(C)(=O)=O)cc2)cc1OC`, for which the growth was 119% in the experiment on SK-MEL-2 melanoma; 97.5% with EKVX NSCLC; 88.1% with SN12C renal; 77% with UO-31 renal; 106% in the experiment with TK-10 renal; 104% in the experiment with ACHN renal. For the same compound, the growth in the experiment on CAKI-1 renal was 87.1%; in the experiment with A498 renal, 99.9%; with CCRF-CEM leukemia, 101%; in the experiment on MOLT-4 leukemia, -4.09% (active).

In the case of `CCOC(=O)COc1c(OC)c(OC)cc2oc(-c3cccc(C(=O)Nc4ccc(Cl)cc4)c3)cc(=O)c12`, the growth in the experiment with SK-MEL-2 melanoma is 71.3%; in the experiment with EKVX NSCLC, 62.5%; in the experiment with SN12C renal, 58.3%; in the experiment on UO-31 renal, 28.1%; in the experiment with TK-10 renal, 87.7%; with ACHN renal, 73.1%. In addition, the growth with CAKI-1 renal was 48.4%; with A498 renal, 82.7%; in the experiment on CCRF-CEM leukemia, 31.1%; in the experiment on MOLT-4 leukemia it was 19.8%.

For the compound `COc1cc(C2CC(c3ccc(S(=O)(=O)NCCNc4nc(Nc5ccc(F)cc5)nc(N(C)C)n4)cc3)=Nc3c(N)nc(N)nc3N2)cc(OC)c1OC` (centres undefined), the growth with SK-MEL-2 melanoma was 90.8%; in the experiment on EKVX NSCLC it was 87.3%; in the experiment with SN12C renal it was 83.9%; with UO-31 renal, 86.1%; in the experiment on TK-10 renal, 95.4%; in the experiment on ACHN renal, 96.8%. The growth is 90.4% in the experiment on CAKI-1 renal, 86.8% with A498 renal, 33.8% in the experiment on CCRF-CEM leukemia and 34.4% in the experiment with MOLT-4 leukemia.

Turning to `Cc1ccc([C@H]2C(C(=O)c3ccc(Cl)cc3)C3(N[C@@H]2c2ccccc2)C(=O)Nc2ccc(Br)cc23)cc1` (some centres undefined), the growth in the experiment on SK-MEL-2 melanoma was 60.2%; in the experiment on EKVX NSCLC it was 65.3%; with SN12C renal it was 4.02% (active); in the experiment on UO-31 renal, 38.6%; in the experiment on TK-10 renal, 91.6%; with ACHN renal, 47%. Also, the growth in the experiment on CAKI-1 renal was 44%; with A498 renal it was 101%; in the experiment with CCRF-CEM leukemia, 68.7%; with MOLT-4 leukemia, 8.72% (active).

On to `Cn1cc(-c2cc(N)n3nc(-c4cn(C)c5ccccc45)cc3n2)c2cc(Br)ccc21`, for which the growth in the experiment with SK-MEL-2 melanoma is -84.5% (active); in the experiment on EKVX NSCLC, -22.1% (active); in the experiment on SN12C renal it was -43.9% (active); in the experiment with UO-31 renal, -84.2% (active); in the experiment on TK-10 renal, -27.8% (active); with ACHN renal it was -31.7% (active). Also, the growth is -75.3% (active) with CAKI-1 renal, -26.3% (active) in the experiment with A498 renal, -4.52% (active) with CCRF-CEM leukemia and -0.0957% (active) in the experiment with MOLT-4 leukemia.

In the case of `CN1C(=O)/C(=C/c2ccc(C(=O)Nc3ncc(Cc4ccc(Cl)cc4Cl)s3)cc2)SC1=S`, the growth in the experiment with SK-MEL-2 melanoma is 19.7%; in the experiment on EKVX NSCLC it was 63%; with SN12C renal it was 36.1%; in the experiment with UO-31 renal, 40.4%; in the experiment on TK-10 renal, 71.4%; in the experiment on ACHN renal, 31.3%. Besides, the growth with CAKI-1 renal was 30.1%; in the experiment with A498 renal it was 87.6%; in the experiment on CCRF-CEM leukemia it was 40.2%; in the experiment with MOLT-4 leukemia it was 31.1%.

In the case of `COc1ccc(NC(=O)Nc2ccc(OCc3ccc(F)cc3)cc2)cc1`, the growth is 96.8% in the experiment with SK-MEL-2 melanoma; 74.2% in the experiment on EKVX NSCLC; 55.7% in the experiment on SN12C renal; 26.3% in the experiment with UO-31 renal; 82.4% in the experiment on TK-10 renal; 42.2% with ACHN renal. In addition, the growth in the experiment with CAKI-1 renal is 66.6%; with A498 renal, 80.3%; in the experiment on CCRF-CEM leukemia, 83.7%; with MOLT-4 leukemia it was 94.8%.

As for `COc1cc(/C=C/C(=O)c2ccccc2)ccc1Oc1nc(Nc2ccc(F)cc2)nc(N(C)C)n1`, the growth with SK-MEL-2 melanoma is -38% (active); in the experiment with EKVX NSCLC it was 38.6%; with SN12C renal, -5.73% (active); in the experiment on UO-31 renal it was 27.3%; in the experiment on TK-10 renal it was 89.8%; with ACHN renal, -4.12% (active). In addition, the growth in the experiment with CAKI-1 renal was 37.5%; in the experiment on A498 renal, 48.8%; with CCRF-CEM leukemia, 9.17% (active); with MOLT-4 leukemia, 7.1% (active).

For the compound `O=C(Nc1cccc(-n2cnc3cc(-c4ccc(O)cc4)ccc32)c1)C1CC1`, the growth is 58.4% with SK-MEL-2 melanoma; 44.4% in the experiment with EKVX NSCLC; 24.9% with SN12C renal; 23.4% with UO-31 renal; 67.4% with TK-10 renal; 15.4% in the experiment with ACHN renal. The growth in the experiment on CAKI-1 renal was 26.2%; in the experiment on A498 renal, 78.2%; in the experiment with CCRF-CEM leukemia it was 25.6%; with MOLT-4 leukemia, 12.7%.

Turning to `Cn1cc(-c2nc(N)nnc2-c2c[nH]c3ccc(F)cc23)c2cccnc21`, the growth in the experiment on SK-MEL-2 melanoma was 85.6%; with EKVX NSCLC, 62.3%; in the experiment with SN12C renal, 49.3%; in the experiment on UO-31 renal, 14.8%; in the experiment with TK-10 renal, 44.6%; with ACHN renal, 14.9%. Also, the growth with CAKI-1 renal is 12.6%; in the experiment on A498 renal, 36.8%; with CCRF-CEM leukemia it was 27.5%; with MOLT-4 leukemia it was 18.2%.
